PostGolgi yeast = growth inhibition of a yeast mutant, post-Golgi transport screen | post-Golgi transport phenotypic cell assay | inhibition, % at 10 µM | hit rate 0.9% among 98,000;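 further: yeast cells grown in 1536-well plates; yeast grown about 18 h at 30C before absorbance read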
PTK2B oligo ant = blocks oligomerization of human Pyk2 in cells; hit rate 0.83% among 99,000; z-score (the deposit names both 25 µM and 10 µM); AID 1347419; Q293 cells, Pyk2 FERM NanoBiT luminescence; stronger effect = lower value;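 active means Z-score of -3 or lower, scaled per plate to the spread of control and sample wells; inactive means z-score above -3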;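 further: negative z-score means lost luminescence so less FERM oligomerization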
Cav32 inh = blocks human Cav3.2 T-type calcium channel. O95180. Cav3.2-expressing cells, Fluo-4 calcium fluorescence FDSS; stronger effect = lower value. B-score at 10 µM. hit rate 4% among 100,000. AID 449739;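 active means single-dose well whose peak fluorescence ratio is a statistical outlier from its plate by either plate-standardised score or position-corrected B-score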
PostGolgi ctrl = yeast control strain growth, post-Golgi counter-screen | AID 738 | inhibition, % at 10 µM | hit rate 5% among 98,000 | efflux-deficient yeast background strain, growth absorbance A615, 16 h
Large screens that a line does not name were inactive. Most compounds without a hit are left out; they make up all but 8% or so of the library. Unless noted, no stated cut-off is given here; in the data, active means inhibition above about 30%; inactive means the rest.

COc1ccc(NC(=O)CC2C(=O)N(c3cccc(C)c3)C(=O)N2C2CCCCC2)cc1 (stereo not given)	none
CCN1CCN(c2nc(SC)nc3sc4c(c23)CC(C)(C)OC4)CC1	none
CN(C)S(=O)(=O)c1cccc(C(=O)N(Cc2ccc(F)cc2)Cc2ccco2)c1	Cav32 inh -4.46
Cc1ccc(NC(=O)N(C2CCCCC2)C(C)c2cccnc2)cc1C (stereo not given)	PostGolgi yeast 99.0, PostGolgi ctrl 90.4 (no result: PTK2B oligo ant)
COc1ccccc1OCC(=O)NCCNC(=O)COc1ccccc1OC	none
c1cc2c(cc1-c1cnc3n1CCC3)OCCO2	PostGolgi ctrl 37.1
O=C1c2ccccc2C(=O)N1CCCc1nc(-c2cccnc2)no1	none
Cc1ccc(-n2c(Cn3nc(C(F)(F)F)cc3C)n[nH]c2=S)cc1	none
CC(NC(=O)Nc1nnc(C(F)(F)F)s1)(C(F)(F)F)C(F)(F)F	Cav32 inh -7.7
c1ccc(-c2ccc(-c3cnc4n3CCCCC4)cc2)cc1	PostGolgi yeast 80.8
O=S(=O)(Cc1cc(Oc2ccccc2)nc(-c2ccccc2)n1)c1ccccc1	Cav32 inh -5.1
Nc1ccc2nc(-c3ccc(Cl)cc3)[nH]c2c1	none (no result: PTK2B oligo ant, Cav32 inh)
CCOC(=O)c1c(C)[nH]c(C(=O)OCC(=O)N2c3ccccc3CC2C)c1C (stereo not given)	none
O=C(O)c1ccc(CSc2nnc(SCc3ccccc3)s2)cc1	Cav32 inh -6.6
Cc1cccc(OCCn2c(-c3ccco3)nc3ccccc32)c1	PostGolgi ctrl 30.4
CC1CCc2cc(F)ccc2N1C(=O)C1(C)CC1(Cl)Cl (stereo not given)	none
CSc1ccc(CNc2cccc3ccccc23)cc1	PTK2B oligo ant -4.3
CCN(CC)S(=O)(=O)N1CCC(C(=O)NCC2COc3ccccc3O2)CC1 (stereo not given)	none
COc1cc(NC(=O)CCn2c(=O)[nH]c3ccsc3c2=O)cc(OC)c1	none
Cc1ccc(C(=O)Nc2ccccc2C(N)=O)o1	none
N#Cc1c(NC(=O)COC(=O)C2CC3C=CC2C3)oc(-c2ccccc2)c1-c1ccccc1 (stereo not given)	Cav32 inh -6
CSc1nnc(Cc2cc(=O)[nH]c(=O)[nH]2)n1-c1cc(C)ccc1C	none
CC1Cc2ccccc2N1C(=O)COC(=O)c1ccc(S(=O)(=O)N(C)C)cc1 (stereo not given)	PostGolgi yeast 30
O=C(Nc1nc2n(n1)C(c1ccc(Cl)cc1)CC(c1ccc(Cl)cc1)N2)c1ccco1 (stereo not given)	Cav32 inh -5.3 (no result: PTK2B oligo ant)
CCS(=O)(=O)N1CCN(c2ccc([N+](=O)[O-])c(N3CCOCC3)c2)CC1	none (no result: PostGolgi yeast, PostGolgi ctrl)
Cc1cc(C2(c3ccc(O)c(C)c3)C(=O)Nc3ccccc32)ccc1O	none (no result: Cav32 inh)
CCOC(=O)COc1cc2c(C(=O)OCC)c(C)oc2cc1Br	none
CCOc1ccc(S(=O)(=O)n2cc(-c3ccc(F)cc3)c(N)n2)cc1	none
CCCC(c1nnnn1Cc1cccs1)N1CCN(c2ccc(OC)cc2)CC1 (stereo not given)	none
CCc1ccc(NC(=O)c2cccnc2)cc1	none (no result: Cav32 inh)
O=Nc1c(O)n(Cc2ccc(Cl)cc2Cl)c2ccccc12	PostGolgi yeast 34, PostGolgi ctrl 65
CCO[C@@H]1OC(C(N)=O)=C[C@H](C2CC2)[C@H]1CCCO	none (no result: PostGolgi yeast, PTK2B oligo ant, PostGolgi ctrl)
CCCN(CCC)C(=O)CSc1nc2ccccc2c(=O)n1CC1COc2ccccc2O1 (stereo not given)	Cav32 inh -5.9
Cc1sc2ncnc(NCC3CCCO3)c2c1C (stereo not given)	Cav32 inh -7.6
Cc1cccc(NC(=O)C2CCCN2C(=O)OCC(C)C)c1 (stereo not given)	none
O=C(OCC#CCSc1nnc(-c2ccncc2)o1)c1cccs1	Cav32 inh -4.3
Cc1ccc(N(Cc2ccco2)C(=O)c2cccc(S(=O)(=O)N(C)C)c2)cc1	Cav32 inh -4.25
CCOC(=O)c1cccc(NC(=O)c2c(N)n(C)c(=O)[nH]c2=O)c1	none (no result: PostGolgi yeast, PTK2B oligo ant, PostGolgi ctrl)
N#Cc1c(NC(=O)CSc2n[nH]c(Cc3ccccc3)n2)oc(-c2ccccc2)c1-c1ccccc1	Cav32 inh -6.4
O=[N+]([O-])c1cc(S(=O)(=O)C(F)(F)F)ccc1Sc1nc2ccccc2s1	PostGolgi yeast 40.8, PostGolgi ctrl 92.3
CC(=O)N1CCC(N(C(=O)Nc2ccc(C)c(C)c2)C2CCCC2)CC1	none
O=C(COC(=O)c1cccnc1Cl)c1ccccc1	PostGolgi ctrl 32 (no result: PostGolgi yeast)
CCOC(=O)c1ccccc1NC(=O)CSc1nnc(C(C)C)n1CC	none (no result: PostGolgi yeast, PostGolgi ctrl)
CCCCN(C)C(=O)c1c[nH]c2ccc(S(=O)(=O)N3CCOCC3)cc2c1=O	none (no result: PTK2B oligo ant)
O=C(CCN1CCCCC1)NCC1OCCc2ccccc21 (stereo not given)	none
COC(=O)c1c(C)oc2c1cc(NS(=O)(=O)c1cccs1)c1ccccc12	PostGolgi ctrl 37.7
CCCC(c1nnnn1Cc1ccc(OC)cc1)N1CCN(c2ccccc2OC)CC1 (stereo not given)	Cav32 inh -5.1
COCCNC(=O)c1c(NC(=O)c2nc(SC)ncc2Cl)sc2c1CCCC2	none
Cc1cccc(N2CCN(C(=O)CCCOc3ccccc3)CC2)c1C	Cav32 inh -7.67, PostGolgi ctrl 33.5
COc1ccc(NS(=O)(=O)c2ccc(SC)cc2)cc1	PostGolgi ctrl 50
O=C(Cn1c(NCCO)nc2ccccc21)NCCc1ccccc1	PostGolgi ctrl 38
O=C(Cn1nc(C(F)(F)F)c2c1CCC2)N1CCN(c2ccccc2)CC1	none
Cc1nnc(SCc2ccc(C(=O)O)cc2)s1	none
OC(CSc1ccccc1Cl)CN1CCN(c2ccc(F)cc2)CC1 (stereo not given)	PostGolgi ctrl 31
Cn1c(=O)c2c(nc(NCc3ccc4c(c3)OCO4)n2Cc2ccccc2)n(C)c1=O	Cav32 inh -6
Clc1ccc2[nH]cc(-c3nnnn3-c3ccccc3)c2c1	none
O=C(CS(=O)(=O)c1cn(Cc2cccc(F)c2)c2ccccc12)N1CCOCC1	none
COc1cccc(C2C3(C#N)C(N)=NC(OC)(OC)C23C#N)c1 (stereo not given)	none
COc1ccc(NC(=O)N(C2CCCCC2)C(C)c2ccco2)c(OC)c1 (stereo not given)	none
O=C(Nc1ccc(NC(=S)NC(=O)C(c2ccccc2)c2ccccc2)cc1)c1ccccc1	Cav32 inh -4.3 (no result: PostGolgi yeast, PostGolgi ctrl)
Cc1onc(-c2ccccc2)c1C(=O)Nc1nnc(-c2ccncc2)s1	PTK2B oligo ant -3.2
N#Cc1c(N)nc(SCc2ccncc2)c(C#N)c1-c1cccs1	PTK2B oligo ant -3.86, PostGolgi ctrl 48.6
Cc1nn(-c2ccccc2)c2nc(N)c(C#N)c(-c3ccc(F)cc3)c12	none
COC1(OC)N=C(N)C2(C#N)C(c3cccc(Oc4ccccc4)c3)C12C#N (stereo not given)	Cav32 inh -5
CC(C)COc1ccc(C(=O)CCN2CCCCC2)cc1	PostGolgi ctrl 44.1

Bioassay records from PubChem.
